The list is not random: actives were taken first. Their share in the collection is about 3.8%.
HSF1 inhib: HSF1 inhibition; actives 0.77% (n = 300,000); NIH3T3-HGL HSE-luciferase, MG132-induced, luminescence 8 h; hits give low values; activity change, negative = inhibition, % at 7.5 µM (by protocol); AID 2098;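 active = more than half of replicate wells show activity change below -50%, luminescence cut by over half; inconclusive = some wells, but at most half, below -50%; inactive = no replicate well below -50%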;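 note: luciferase reports HSF-1 transcriptional activity via heat shock element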
HSF1 activator: increases HSF-1 driven luciferase reporter signal; NIH3T3-HGL HSF-1 luciferase reporter, MG132, 8 h; 100% = twice DMSO control signal; activation, % at 9 µM; actives 1.7% (n = 300,000); AID 504408;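 active = mean replicate activation of at least 50% with a set share of replicates each reaching 50%; inconclusive = only one of those two conditions met; inactive = mean below 50% and too few replicates reaching it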
MITF act: MITF TRPM1 promoter activation in melanoma cells; SK-MEL-5 TRPM1-promoter luciferase, 24 h; % of positive control, neutral wells = 0; actives 0.75% (n = 300,000); activation, % at 12.5 µM; AID 588334;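 active = mean activation of at least 80% with every replicate also reaching 80%; inconclusive = mean reaches 80% but some replicate falls short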
esBAF inh: SWI/SNF esBAF complex inhibition | mouse ES cells, Bmi1-luciferase knock-in reporter, 24 h; 100% = twice the neutral-well signal | reporter increase, % at 12.5 µM | actives 2% (n = 350,000) | AID 602393; in the data active = activation above about 40%; inconclusive = no clear call, values can overlap the other calls;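 note: a rise in the Bmi1 reporter signal indicates esBAF inhibition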
Wnt act: activates Wnt/beta-catenin signaling in a reporter cell assay; activation, % at 9.35 µM; actives 1.2% (n = 300,000); activator, plate reader; in the data active = activation above about 30%, passing the limit was not always enough; inconclusive = no clear call, values can overlap the other calls
Each line names hits and unclear results; the compound was inactive in the other large screens.

Cc1cccc(C(=O)OCC(=O)c2c(C)[nH]c3ccccc23)c1O	MITF act 82, esBAF inh 73, Wnt act 37 (no result: HSF1 inhib, HSF1 activator)
Cc1ccc(N/C=C/C(=O)c2ccco2)c(O)c1	esBAF inh inconclusive, Wnt act 56
CN1[C@@H]2Cn3c(ccc(-c4ccncc4)c3=O)[C@H]1[C@@H](C(=O)NCC1CCCCC1)[C@@H]2CO	none (no result: HSF1 inhib, HSF1 activator, MITF act, Wnt act)
Cc1cc(C(=O)Nc2ccc3[nH]ccc3c2)no1	Wnt act 58.8
C[C@@H]1CN([C@@H](C)CO)C(=O)c2cc(NC(=O)Nc3ccccc3)ccc2O[C@@H](C)CCCCO[C@@H]1CN(C)S(=O)(=O)c1cccs1	none (no result: HSF1 inhib, HSF1 activator, MITF act, Wnt act)
CC1Cc2ccccc2N1CC(=O)NC(=O)NC(C)(C)C (stereo not given)	none
COc1ccc(Cc2nnc(-c3ccccc3)o2)cc1	esBAF inh inconclusive
CCc1ccc(-c2cn3c(n2)SCC3)cc1	HSF1 activator 51
CN(C(=O)c1ccco1)c1nnc(C23CC4CC(CC(C4)C2)C3)s1	esBAF inh 67 (no result: MITF act)
CC(C)(C)c1ccc(OCc2ccc(C(=O)Nc3cccnc3)o2)cc1	esBAF inh 63.1, Wnt act inconclusive
O=C(Nc1ccc(-n2ccc(C(F)(F)F)n2)cc1)c1cccs1	MITF act 123
CC(=O)Oc1ccc(-c2cccc(C(=O)OCC(=O)N(C)c3ccccc3)c2)cc1	HSF1 activator 90 (no result: esBAF inh)
CN(C)c1nc(C=C(C#N)C#N)c(Cl)n1-c1ccc(F)cc1	HSF1 activator 94.9 (no result: esBAF inh)
O=C(O)c1ccccc1C(=O)Nc1ccc(-n2ccc(C(F)(F)F)n2)cc1	none (no result: esBAF inh)
Cc1[nH]c2ccccc2c1C(=O)C(=O)Nc1ccc2c(c1)OCO2	esBAF inh 52
COc1ccc(/C=N/NC(=O)c2c(C)n(C)c3ccc(OC)cc23)c(OC)c1	none (no result: esBAF inh, Wnt act)
O=C(Nc1ccc2c(c1)[C@@H]1C[C@@H](CC(=O)N3CCCCC3)O[C@H](CO)[C@@H]1O2)C1CCC1	none (no result: HSF1 inhib, HSF1 activator, MITF act, Wnt act)
CN(C)C(CNC(=O)CCC(=O)c1ccc(Br)cc1)c1ccccc1 (stereo not given)	HSF1 activator 63
Cc1ccc(Cn2cc(/C=N/Nc3ccc([N+](=O)[O-])cn3)c3ccccc32)cc1	esBAF inh 45
Cc1noc(C)c1S(=O)(=O)Nc1ccc2c(c1)CC(=O)N([C@H](C)CO)C[C@H](C)[C@@H](CN(C)S(=O)(=O)c1cccs1)O2	none (no result: HSF1 inhib, HSF1 activator, MITF act, Wnt act)
Cc1csc(-c2coc3cc(O)cc(C)c3c2=O)n1	esBAF inh 60
Cc1ccsc1C(=O)OCC(=O)NC1CC1	none (no result: HSF1 inhib, HSF1 activator)
CCOC(=O)c1sc(NC(=O)c2ccco2)nc1-c1ccccc1	none
N/C(=N\OC(=O)COc1cc(Cl)c(Cl)cc1Cl)c1ccccn1	HSF1 activator 93 (no result: esBAF inh)
CCN(CC(=O)Nc1c(C(=O)OC)[nH]c2ccccc12)c1ccc2c(c1)OCO2	none (no result: MITF act)
O=c1c2ccccc2oc2ccc(Oc3ccccc3)cc12	MITF act inconclusive, Wnt act 54
C[C@H](CO)N1C[C@H](C)[C@H](CN(C)Cc2ccc3c(c2)OCO3)Oc2ccc(NC(=O)NC3CCCCC3)cc2CC1=O	none (no result: HSF1 inhib, HSF1 activator, MITF act, Wnt act)
O=C(C1CCCCC1)N1CC[C@@H]2[C@H](CO)Nc3ccc(Br)cc3[C@@H]21	none (no result: HSF1 inhib, HSF1 activator, MITF act, Wnt act)
COc1cccc(C(=O)Oc2ccc(/C=N/Nc3ccc(C(=O)O)cc3)cc2OC)c1	none
COc1ccc(NC(=S)Nc2cc(C)[nH]n2)cc1Cl	none
O=C(Nc1ccc(C2=NCCN2)cc1)c1ccc(C(=O)Nc2ccc(C3=NCCN3)cc2)c(Cl)c1	none
CCOC(=O)c1sc(NC(=S)NC(=O)C2CC2)cc1C	none (no result: esBAF inh)
Cc1cccc(C)c1NC(=O)CSc1nnc(Cn2nnc(-c3ccccc3)n2)n1-c1ccccc1	HSF1 activator 74.1
CC(=O)c1ccc(N/C=C\C(=O)c2ccc(C)cc2)cc1	MITF act 93, Wnt act 66 (no result: esBAF inh)
CCc1nnc(NC(=O)C2CCN(c3ncnc4sc(C)c(C)c34)CC2)s1	none (no result: HSF1 inhib, HSF1 activator)
C[C@@H]1CN([C@H](C)CO)C(=O)c2cc(NC(=O)Nc3cccc4ccccc34)ccc2O[C@@H]1CN(C)Cc1ccc(C(=O)O)cc1	none (no result: HSF1 inhib, HSF1 activator, MITF act, Wnt act)
COc1ccc(OCCSc2nc(N)cc(N)n2)cc1	MITF act 95, esBAF inh 67
Cc1oc(-c2ccccc2F)nc1CN1CCC(C(=O)NC2CCCCCCC2)CC1	HSF1 activator 57 (no result: Wnt act)
Cc1cccc(Nc2nc(-c3ccc(O)c(O)c3)cs2)n1	esBAF inh 93 (no result: MITF act)
CCOC(=O)c1csc(Nc2nc3ccc(F)cc3s2)n1	Wnt act 39 (no result: esBAF inh)
